Common to all, as to design: scale not given: direction of the effect not stated beside the values
Assay [1] has as its target Protein translocase subunit SecA (Escherichia coli (strain K12)) (UniProt P10408). Put plainly: Assay to Identify E. coli SecA ATPase Inhibitors. The format is functional. To be noted: 30 µM.
Assay [2] deals with T1, Ubiquitin-activating enzyme e1, putative (Leishmania donovani (strain BPK282A1)) (UniProt E9BSI1).
T1 sequence (whole entry): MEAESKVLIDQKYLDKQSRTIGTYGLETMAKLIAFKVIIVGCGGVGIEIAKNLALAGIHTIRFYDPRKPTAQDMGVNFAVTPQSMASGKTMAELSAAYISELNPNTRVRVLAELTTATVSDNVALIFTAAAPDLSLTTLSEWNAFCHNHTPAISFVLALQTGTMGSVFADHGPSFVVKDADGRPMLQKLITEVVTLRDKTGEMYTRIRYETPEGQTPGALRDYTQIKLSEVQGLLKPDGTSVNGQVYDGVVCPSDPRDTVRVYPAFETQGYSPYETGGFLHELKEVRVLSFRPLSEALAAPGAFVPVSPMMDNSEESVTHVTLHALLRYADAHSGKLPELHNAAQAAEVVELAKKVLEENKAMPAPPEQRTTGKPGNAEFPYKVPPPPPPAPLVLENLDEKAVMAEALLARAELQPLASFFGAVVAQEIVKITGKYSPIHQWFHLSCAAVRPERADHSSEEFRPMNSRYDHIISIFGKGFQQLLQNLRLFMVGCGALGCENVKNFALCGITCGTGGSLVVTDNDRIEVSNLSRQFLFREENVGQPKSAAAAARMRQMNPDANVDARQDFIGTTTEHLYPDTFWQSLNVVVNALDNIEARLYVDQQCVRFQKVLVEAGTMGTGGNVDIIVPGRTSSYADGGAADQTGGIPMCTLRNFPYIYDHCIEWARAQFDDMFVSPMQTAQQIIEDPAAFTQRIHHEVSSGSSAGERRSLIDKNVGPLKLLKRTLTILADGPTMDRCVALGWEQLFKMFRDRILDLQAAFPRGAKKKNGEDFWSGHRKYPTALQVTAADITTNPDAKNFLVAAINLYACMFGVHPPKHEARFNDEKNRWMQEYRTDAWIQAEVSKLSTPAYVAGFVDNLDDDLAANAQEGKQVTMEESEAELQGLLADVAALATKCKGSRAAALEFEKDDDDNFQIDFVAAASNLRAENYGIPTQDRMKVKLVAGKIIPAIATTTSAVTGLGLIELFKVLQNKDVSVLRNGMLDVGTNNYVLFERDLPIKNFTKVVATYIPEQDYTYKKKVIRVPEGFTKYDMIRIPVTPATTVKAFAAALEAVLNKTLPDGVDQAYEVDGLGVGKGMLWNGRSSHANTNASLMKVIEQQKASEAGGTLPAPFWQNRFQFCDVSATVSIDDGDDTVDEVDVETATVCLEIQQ
Put plainly: Leishmania donovani Ubiquitin Activating Enzyme (LdE1). The assay is classed as functional. Conditions: 30 µM.

Assay [3] concerns the target AMP-activated protein kinase, AMPK (Homo sapiens) (UniProt P54646+O43741+P54619+Q9UGJ0+Q9Y478+Q13131+Q9UGI9). Put plainly: AMP-dependent Kinase enzyme assay. An in vitro enzyme assay that detects ADP turnover that is directly proportional to AMPK activity. This uses naive AMPK that is activated during the assay with MK-8722. The format is functional. Conditions: 30 µM.

Assay [4] addresses Sialic acid-binding Ig-like lectin 9 (Homo sapiens) (UniProt Q9Y336). Put plainly: Hs-Siglec9 ALPHAscreen SOP 20170721. To be noted: 10 µM. (In general: Bead proximity is the source of the signal in Alpha formats.)
The subject of another assay is Trypanosoma cruzi. Put plainly: Trypanosoma cruzi phosphomannomutase and mannose-1-phosphate guanylyltransferase assay. The assay is classed as functional. To be noted: 10 µM.
In assay [5] the target is T2, Arginase-2, mitochondrial (Homo sapiens) (UniProt P78540).
T2 sequence (whole entry): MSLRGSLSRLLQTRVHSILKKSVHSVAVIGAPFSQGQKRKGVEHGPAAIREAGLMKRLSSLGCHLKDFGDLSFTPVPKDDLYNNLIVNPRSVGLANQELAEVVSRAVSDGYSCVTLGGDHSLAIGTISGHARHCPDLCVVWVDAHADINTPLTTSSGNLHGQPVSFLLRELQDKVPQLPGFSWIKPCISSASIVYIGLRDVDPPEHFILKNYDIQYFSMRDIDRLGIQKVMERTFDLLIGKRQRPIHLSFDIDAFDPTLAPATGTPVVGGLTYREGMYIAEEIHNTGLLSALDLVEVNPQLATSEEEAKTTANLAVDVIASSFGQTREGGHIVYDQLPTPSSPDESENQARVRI
Put plainly: in vitro enzyme assay to detect the production of urea directly proportional to the activity of Arginase II. Further: in the data most compounds retested in dose-response had high values. The assay is classed as functional. Conditions: 33.3 µM.

In assay [6] the target is T3, Proteasome subunit beta (Trypanosoma cruzi) (UniProt O96673).
T3 sequence (whole entry): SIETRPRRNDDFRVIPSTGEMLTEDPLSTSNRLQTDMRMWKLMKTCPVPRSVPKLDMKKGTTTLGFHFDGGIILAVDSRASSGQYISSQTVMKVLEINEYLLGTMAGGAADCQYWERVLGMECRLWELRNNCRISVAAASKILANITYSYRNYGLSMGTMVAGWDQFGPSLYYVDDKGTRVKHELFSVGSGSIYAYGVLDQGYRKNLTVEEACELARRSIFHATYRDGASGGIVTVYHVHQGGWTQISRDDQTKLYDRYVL
Put plainly: Trypanosoma cruzi proteasome chymotrypsin-like activity (TcProtChymo) assay. Further: in the data most compounds retested in dose-response had high values. The assay is classed as functional. Conditions: 9.37 µM.

Another assay is filed under the species Homo sapiens. Put plainly: To identify inhibition of the IFN signalling (Jak-Stat) pathway via expression of an eGFP reporter gene under the control of an IFN-stimulated response element (ISRE) containing MxA promoter. The assay is classed as functional. Conditions: 30 µM. (Reporter assays use an easily measured gene product as a stand-in for the process of interest.)

Assay [7] deals with T4, Tyrosyl-tRNA synthetase, putative (Trypanosoma cruzi (strain CL Brener)) (UniProt Q4DSP6).
T4 sequence (whole entry): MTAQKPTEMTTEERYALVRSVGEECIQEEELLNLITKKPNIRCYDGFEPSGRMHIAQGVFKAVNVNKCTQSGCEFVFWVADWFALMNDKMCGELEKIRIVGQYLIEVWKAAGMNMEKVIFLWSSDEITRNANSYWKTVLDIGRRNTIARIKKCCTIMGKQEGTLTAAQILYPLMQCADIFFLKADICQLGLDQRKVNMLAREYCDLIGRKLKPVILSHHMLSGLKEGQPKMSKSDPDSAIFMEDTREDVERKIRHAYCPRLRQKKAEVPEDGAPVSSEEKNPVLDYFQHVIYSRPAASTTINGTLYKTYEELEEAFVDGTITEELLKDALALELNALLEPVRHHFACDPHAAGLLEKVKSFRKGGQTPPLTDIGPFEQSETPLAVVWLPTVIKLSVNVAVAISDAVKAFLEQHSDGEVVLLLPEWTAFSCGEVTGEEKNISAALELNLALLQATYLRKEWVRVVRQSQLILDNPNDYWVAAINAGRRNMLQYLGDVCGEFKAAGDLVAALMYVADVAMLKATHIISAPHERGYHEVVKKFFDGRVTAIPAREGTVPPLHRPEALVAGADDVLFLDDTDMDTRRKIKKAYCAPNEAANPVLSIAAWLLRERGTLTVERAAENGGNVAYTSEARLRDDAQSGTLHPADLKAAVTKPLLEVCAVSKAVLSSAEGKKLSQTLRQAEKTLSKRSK
Put plainly: Trypanosoma cruzi tyrosyl tRNA synthetase (TcYRS) _High Tyrosine SOP. Further: in the data most compounds retested in dose-response had high values. Conditions: 30 µM. The assay is classed as functional.

Assay [8] concerns the target T4, Tyrosyl-tRNA synthetase, putative (Trypanosoma cruzi (strain CL Brener)). Put plainly: Trypanosoma cruzi tyrosyl tRNA synthetase (TcYRS) SOP. The assay is classed as functional. To be noted: 30 µM.
Assay [9] has as its target Chromo domain-containing protein 1 (Saccharomyces cerevisiae (strain ATCC 204508 / S288c) (Baker's yeast)) (UniProt P32657). Put plainly: ScCHD-1 Enzyme Inhibition Assay. Further: in the data most compounds retested in dose-response had high values. Conditions: 30 µM. The format is functional.

For part of these data: Measured potencies and affinities stand elsewhere.

Chain of Chromo domain-containing protein 1 (Saccharomyces cerevisiae (strain ATCC 204508 / S288c) (Baker's yeast)) (P32657 whole entry, the tested form may be a part): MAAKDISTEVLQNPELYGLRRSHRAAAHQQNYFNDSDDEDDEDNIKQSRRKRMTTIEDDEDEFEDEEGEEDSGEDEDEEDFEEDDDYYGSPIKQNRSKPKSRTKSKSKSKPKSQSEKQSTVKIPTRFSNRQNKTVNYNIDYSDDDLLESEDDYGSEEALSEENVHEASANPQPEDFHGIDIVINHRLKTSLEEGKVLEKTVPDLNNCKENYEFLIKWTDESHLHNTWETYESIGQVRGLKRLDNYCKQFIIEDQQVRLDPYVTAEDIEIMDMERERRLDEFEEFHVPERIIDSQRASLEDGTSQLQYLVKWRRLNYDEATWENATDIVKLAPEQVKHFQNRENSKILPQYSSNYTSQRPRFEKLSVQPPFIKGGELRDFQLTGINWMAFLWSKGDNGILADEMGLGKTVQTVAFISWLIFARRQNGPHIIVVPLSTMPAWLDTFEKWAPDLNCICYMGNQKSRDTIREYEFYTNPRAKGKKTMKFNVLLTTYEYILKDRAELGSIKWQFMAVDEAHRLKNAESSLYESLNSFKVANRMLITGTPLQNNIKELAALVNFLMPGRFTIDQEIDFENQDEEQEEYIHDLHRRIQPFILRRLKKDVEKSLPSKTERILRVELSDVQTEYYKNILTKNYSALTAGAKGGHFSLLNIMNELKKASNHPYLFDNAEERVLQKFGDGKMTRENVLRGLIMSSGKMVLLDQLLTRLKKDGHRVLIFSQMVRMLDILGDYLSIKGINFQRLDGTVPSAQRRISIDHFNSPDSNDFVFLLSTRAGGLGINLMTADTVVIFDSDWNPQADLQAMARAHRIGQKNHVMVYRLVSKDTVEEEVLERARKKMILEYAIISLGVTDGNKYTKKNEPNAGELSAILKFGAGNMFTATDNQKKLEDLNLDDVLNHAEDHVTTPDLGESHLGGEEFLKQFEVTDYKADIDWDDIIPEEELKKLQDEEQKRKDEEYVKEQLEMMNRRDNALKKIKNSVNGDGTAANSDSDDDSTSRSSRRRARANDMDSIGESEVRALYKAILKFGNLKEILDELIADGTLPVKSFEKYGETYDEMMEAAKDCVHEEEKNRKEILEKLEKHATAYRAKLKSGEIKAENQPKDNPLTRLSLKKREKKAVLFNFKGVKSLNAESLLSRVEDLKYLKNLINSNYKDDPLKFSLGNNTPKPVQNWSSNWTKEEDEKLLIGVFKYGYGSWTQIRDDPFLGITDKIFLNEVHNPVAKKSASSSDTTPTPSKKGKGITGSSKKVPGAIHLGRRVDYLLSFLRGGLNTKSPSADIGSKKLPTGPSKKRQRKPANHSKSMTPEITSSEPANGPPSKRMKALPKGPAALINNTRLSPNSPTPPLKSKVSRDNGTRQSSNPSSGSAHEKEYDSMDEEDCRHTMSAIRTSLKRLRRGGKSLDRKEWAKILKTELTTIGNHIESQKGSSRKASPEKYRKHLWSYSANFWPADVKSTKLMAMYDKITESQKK
Chain of Protein translocase subunit SecA (Escherichia coli (strain K12)) (P10408 whole entry): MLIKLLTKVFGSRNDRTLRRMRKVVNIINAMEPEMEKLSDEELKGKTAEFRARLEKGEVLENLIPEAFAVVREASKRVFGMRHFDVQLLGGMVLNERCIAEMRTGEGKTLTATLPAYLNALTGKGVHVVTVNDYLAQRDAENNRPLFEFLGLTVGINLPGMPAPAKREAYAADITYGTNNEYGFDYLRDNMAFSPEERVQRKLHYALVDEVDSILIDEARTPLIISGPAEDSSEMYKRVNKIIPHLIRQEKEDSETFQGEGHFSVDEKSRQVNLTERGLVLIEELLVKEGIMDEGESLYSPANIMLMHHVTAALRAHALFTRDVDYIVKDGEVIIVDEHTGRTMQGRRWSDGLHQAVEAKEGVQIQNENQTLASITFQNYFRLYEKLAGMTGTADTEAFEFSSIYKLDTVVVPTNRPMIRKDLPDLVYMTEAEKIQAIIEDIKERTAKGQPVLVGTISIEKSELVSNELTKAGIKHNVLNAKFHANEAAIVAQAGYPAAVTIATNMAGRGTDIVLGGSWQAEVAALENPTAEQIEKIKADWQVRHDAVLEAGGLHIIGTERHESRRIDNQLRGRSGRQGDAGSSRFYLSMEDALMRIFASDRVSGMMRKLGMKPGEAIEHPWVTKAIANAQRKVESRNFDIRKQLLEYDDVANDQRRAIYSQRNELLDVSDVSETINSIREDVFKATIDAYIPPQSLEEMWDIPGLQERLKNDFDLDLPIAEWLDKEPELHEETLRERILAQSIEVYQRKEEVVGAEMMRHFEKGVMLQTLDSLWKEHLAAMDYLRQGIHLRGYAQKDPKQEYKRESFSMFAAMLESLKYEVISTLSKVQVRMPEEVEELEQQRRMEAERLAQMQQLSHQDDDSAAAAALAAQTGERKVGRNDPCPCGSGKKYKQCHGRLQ
Chain of Sialic acid-binding Ig-like lectin 9 (Homo sapiens) (Q9Y336 whole entry): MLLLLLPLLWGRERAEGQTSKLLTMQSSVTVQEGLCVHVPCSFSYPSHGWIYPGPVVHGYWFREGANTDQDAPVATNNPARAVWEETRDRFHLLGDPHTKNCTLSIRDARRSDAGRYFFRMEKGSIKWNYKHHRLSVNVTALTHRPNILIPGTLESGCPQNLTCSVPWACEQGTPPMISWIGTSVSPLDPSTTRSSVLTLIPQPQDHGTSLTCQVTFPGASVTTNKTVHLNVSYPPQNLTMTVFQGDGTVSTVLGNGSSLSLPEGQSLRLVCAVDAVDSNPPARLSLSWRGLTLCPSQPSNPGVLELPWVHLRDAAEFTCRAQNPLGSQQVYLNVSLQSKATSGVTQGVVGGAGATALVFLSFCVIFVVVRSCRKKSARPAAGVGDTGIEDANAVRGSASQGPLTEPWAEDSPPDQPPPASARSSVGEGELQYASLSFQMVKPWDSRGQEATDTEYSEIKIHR

With `c1cc(-c2cnccn2)cc(-c2ccn(CCN3CCCC3)n2)c1`, the Percent Effect was -2.8% in [1]; -21.6% in [2]; 3.09% in assay [3]; 2.06% in [4]; -1.54% in the assay with Trypanosoma cruzi; -10.9% in [5]. For the same compound, the Percent Effect in assay [6] is 6.9%; in the assay listed under Homo sapiens, 0.332%; in assay [7], 14.3%; in [8], 7.32%; in assay [9] it was -0.216%.
For `CCn1cc(CN2CCCN(C(=O)c3ccn(C)c(=O)c3)CC2)cn1`, the Percent Effect in assay [1] was -0.55%; in assay [2], 20.8%; in assay [3], -9.71%; in [4], -17.4%; in the assay on Trypanosoma cruzi, 4.02%; in [5], -0.632%. The Percent Effect in [6] is 10.9%; in the assay listed under Homo sapiens it was 11.6%; in assay [7] it was 10.5%; in assay [8], 23.5%; in assay [9] it was -18.6%.
As for `CCS(=O)(=O)c1ccc(N2CCC(NC(=O)c3cnn(C)c3)CC2)cc1`, the Percent Effect was -5.94% in [1]; 2.67% in [2]; -5.84% in assay [3]; 34.3% in [4]; 10.2% in the assay with Trypanosoma cruzi; -2.08% in [5]. Moreover, the Percent Effect was 16.2% in [6]; 21.8% in the assay listed under Homo sapiens; 1.64% in assay [7]; 13.6% in assay [8]; -5.47% in assay [9].
With `O=C(CN1CCC(c2ccnn2CCO)CC1)NCc1cccs1`, the Percent Effect in assay [1] is -3.33%; in assay [2], 15.2%; in assay [3], -3.55%; in assay [4], -6.32%; in the assay on Trypanosoma cruzi it was 1.23%; in assay [5], 1.52%. Moreover, the Percent Effect in assay [6] is 2.87%; in the assay filed under Homo sapiens it was -10.7%; in [7], 8.37%; in assay [8], 24.1%; in [9], -5.84%.
On to `CCOCCOC(C)C(=O)NCc1cn2cc(Br)ccc2n1` (centres undefined), for which the Percent Effect was -0.315% in assay [1]; 0% in assay [2]; 8.27% in assay [3]; 0.478% in assay [4]; 1.27% in the assay with Trypanosoma cruzi; 1.18% in assay [5]. In addition, the Percent Effect in assay [6] is 9.68%; in the assay filed under Homo sapiens, -18%; in assay [7], 5.32%; in [8] it was 10.4%; in [9], -1.5%.
Regarding `Cc1cnn(CC2CCCCN2C(=O)c2ccnc(N(C)C)c2)c1` (centres undefined), the Percent Effect was -4.87% in assay [1]; 10.4% in assay [2]; 2.75% in assay [3]; 9.97% in [4]; -0.49% with Trypanosoma cruzi; 4.42% in assay [5]. Besides, the Percent Effect was 13.8% in assay [6]; 5.85% in the assay filed under Homo sapiens; 2.86% in [7]; 9.41% in [8]; -16.5% in assay [9].
Turning to `COc1cc(CNC(=O)CNc2cc(Cl)ccc2OC)ccn1`, the Percent Effect is -4.04% in assay [1]; 0% in assay [2]; -0.0708% in assay [3]; 2.86% in [4]; -2.55% in the assay on Trypanosoma cruzi; 0.802% in assay [5]. Besides, the Percent Effect is 3.6% in assay [6]; 9.38% in the assay listed under Homo sapiens; -4.43% in [7]; 3.7% in assay [8]; 0.373% in assay [9].
For `CCOc1cc(C)nc(N2CCN(C(=O)c3ccnn3C)CC2)n1`, the Percent Effect in [1] was -1.84%; in assay [2], 5.41%; in assay [3], -0.273%; in assay [4] it was 4.02%; in the assay on Trypanosoma cruzi, 3.62%; in assay [5], -3.51%. The Percent Effect in assay [6] was 4.67%; in the assay filed under Homo sapiens, 2.75%; in assay [7], 3.96%; in assay [8], 18.3%; in assay [9], -3.83%.
`Cc1cccc(CN(C)Cc2nc3c(cnn3C)c(=O)[nH]2)c1`: the Percent Effect in assay [1] was -3.57%; in assay [2], 21.1%; in assay [3], -0.412%; in [4] it was -12.2%; in the assay with Trypanosoma cruzi, -5.51%; in assay [5], -5.04%. Further, the Percent Effect in assay [6] is 3.3%; in the assay filed under Homo sapiens, -2.73%; in [7], 8.37%; in assay [8] it was 23.5%; in assay [9] it was -7.57%.

The values are drawn from ChEMBL document CHEMBL3988442, “University of Dundee, Small-Polar-MMV Screening Library” (2021).
